# Screening data as filed in PubChem.
# CYP2C19 inhib: human CYP2C19 inhibition; P33261; CYP2C19 Supersomes, luciferin-H EGE luminescence, 30 min; inhibition, % at 5 µM; actives 21% (n = 96,000);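 active = CYP2C19 inhibition above a set limit at 5 µM in the primary screen, cut at about 50% in these data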;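 also: plate controls were negative control wells for no effect and 2.5 mM tranylcypromine positive control for full effect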
# Target sequence (P33261 whole entry, looked up): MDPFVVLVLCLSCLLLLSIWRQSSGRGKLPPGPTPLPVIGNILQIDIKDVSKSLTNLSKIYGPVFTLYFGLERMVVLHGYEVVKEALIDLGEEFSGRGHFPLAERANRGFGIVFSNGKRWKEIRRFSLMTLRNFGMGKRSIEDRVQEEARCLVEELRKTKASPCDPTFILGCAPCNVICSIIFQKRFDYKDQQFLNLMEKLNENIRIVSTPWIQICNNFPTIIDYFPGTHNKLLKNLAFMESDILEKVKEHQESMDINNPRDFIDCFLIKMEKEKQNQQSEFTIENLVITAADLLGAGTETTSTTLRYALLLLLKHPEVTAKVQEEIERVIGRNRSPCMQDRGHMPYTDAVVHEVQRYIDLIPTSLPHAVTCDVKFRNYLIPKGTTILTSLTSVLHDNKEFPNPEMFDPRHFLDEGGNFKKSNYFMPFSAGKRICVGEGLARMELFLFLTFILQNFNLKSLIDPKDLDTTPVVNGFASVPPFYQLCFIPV
# CYP2C9 act: activators of human CYP2C9 | activation factor at 5 µM | recombinant CYP2C9, luciferin-H conversion, luminescence; active compounds read high; factor 1 = untreated enzyme, 0 = blocked | actives 1.4% (n = 96,000);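 active = activation factor of 2 or more for CYP2C9 at a 5 µM dose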;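 also: 0 = sulfaphenazole-blocked wells and 1 = vehicle-only wells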
# CYP2C9 inh: inhibitors of human CYP2C9; CYP2C9 Supersomes, luciferin-H conversion, luminescence; inhibition, % at 5 µM; actives 20% (n = 96,000); AID 777;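 active = blocking of liver enzyme CYP2C9 beyond about 50% at 5 µM, limit read from the data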
# E-sel TNF inh: blocks E-selectin expression induced by TNF alpha | HUVEC TNFa-induced E-selectin immunofluorescence, high content | inhibition, % at 2 µM | actives 0.71% (n = 120,000);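 active = inhibition above the batch mean plus 3 SD, and confirmed as a hit on visual image review, cut at about 43% in these data; inconclusive = passes the inhibition cutoff but fails visual image review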;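 also: 0% = TNF-stimulated DMSO wells and 100% = unstimulated control wells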
# F-actin modifier: modifiers of cytoskeleton assembly; HUVEC TNFa F-actin phalloidin imaging, high content; inhibition, % at 2 µM; actives 0.18% (n = 91,000);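 active = inhibition above the batch mean plus 3 SD and confirmed as a hit by visual image inspection, cut at about 30% in these data, passing the limit was not always enough; inconclusive = above the inhibition threshold but rejected on visual inspection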
# CYP2C19 activ: increases human CYP2C19 enzyme activity | recombinant CYP2C19, luciferin-H EGE luminescence; active compounds read high; 0 = fully inhibited enzyme, 1 = untreated enzyme | activation factor at 5 µM | 96,000 tested, under 10 active;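 active = activation factor of at least 2 at 5 µM in the primary screen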;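 also: 0 = wells with 2.5 mM tranylcypromine and 1 = vehicle-only wells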
# Numbers without * were called inactive; ? = inconclusive; . = no result shown. Most compounds without a hit are left out; they make up all but 22% or so of the library.
SMILES,CYP2C19 inhib,CYP2C9 act,CYP2C9 inh,E-sel TNF inh,F-actin modifier,CYP2C19 activ
CCOC(=O)CC1NC(=O)c2ccccc21 (configuration not stated),1,0.9,5,-10,-5,1
O=C(c1csc2c1CCCC2)N1CCCCC1,52*,1.4,-38,-2,0,0.5
COc1ccc(C(=O)Cn2nnc(-c3cccs3)n2)cc1,38,1,-2,-19,-16,0.6
CCOC(=O)C1CCCN(Cc2cc(Br)c(OC)cc2OC)C1 (configuration not stated),84*,1,5,-3,1,0.2
Cc1ccc(C)c(NC(=O)Cn2nnc(C(=O)NCc3cccs3)c2N)c1,-15,1.3,-26,-31,34,1.2
Cc1nc(NS(=O)(=O)c2ccccc2)sc1NC(=O)OCCN(C)C,-4,0.9,15,-17,15,1
COc1cc(OC)cc(C(=O)NCc2nc(-c3ccccc3)no2)c1,73*,0.4,61*,-15,15,0.3
O=S(=O)(NCC1OCCc2ccccc21)c1ccc(S(=O)(=O)N2CCOCC2)cc1 (configuration not stated),11,1,1,.,-21,0.9
CC1CCN(C(C(=O)Nc2ccc3c(c2)OCO3)c2ccccc2)CC1 (configuration not stated),73*,0.2,84*,.,-1,0.3
O=C(c1cccc2c1-c1ccccc1/C2=N/O)N1CCCCC1,51*,0.5,50,-8,.,0.5
O=C(c1cc2ccccc2oc1=O)N(Cc1ccc2c(c1)OCO2)Cc1ccco1,96*,0.1,92*,10,-4,0
CCOc1cccc(C(=O)NC(=S)Nc2ccc(N3CCCC3)cc2)c1,-20,1,-5,53*,10,1.2
COC(=O)c1ccccc1N1C(=O)[C@@H]2C(c3ccc(F)cc3)=NO[C@@H]2C1=O,48,0.9,5,68*,26,0.5
Cc1cc(S(=O)(=O)NCC(C)C)ccc1OCC(=O)N1CCOCC1,-13,1.1,-13,1,-7,1.1
C/C(=N\NC(=O)C(O)(c1ccccc1)c1ccccc1)c1ccc(C)o1,.,.,.,1,.,.
O=C1CCCCCCC1Sc1ccccc1[N+](=O)[O-] (configuration not stated),50*,1.2,-16,-10,-19,0.5
COCCn1nnnc1CN1CCC(C)CC1,.,.,.,2,-10,.
CC1CCN(CCCOc2ccc(Cl)cc2Br)CC1,.,.,.,-4,.,.
COc1ccc(C2C(C(=O)Nc3cccc(C)n3)c3ccccc3C(=O)N2C)cc1OC (configuration not stated),4,0.8,17,.,1,1
Cc1cccc(OCC(=O)Nc2nnc(-c3ccco3)s2)c1,.,.,.,10,.,.
Cc1ccnc(NC(=O)c2cccc(NC(=O)Cc3ccccc3)c2)c1,.,.,.,15,.,.
Cc1ccc2cc(CN(Cc3ccc4c(c3)OCO4)Cc3nnnn3Cc3ccco3)c(=O)[nH]c2c1C,86*,0.2,80*,17,.,0.1
COCCCNC(=O)Cn1ncc2c(=O)oc3ccccc3c21,3,1.1,-10,-25,46,1
CNNC(=O)C(C)NC(=O)c1ccc(Br)cc1 (configuration not stated),11,1.1,-13,20,18,0.9
CNC(=O)C(C)NS(=O)(=O)c1ccc(F)cc1 (configuration not stated),81*,1,-4,1,3,0.2
SMILES,CYP2C19 inhib,CYP2C9 act,CYP2C9 inh,E-sel TNF inh,F-actin modifier,CYP2C19 activ
COCCOC(=O)c1c(C)oc2ccc(OC(=O)c3cccs3)cc12,71*,0,98*,.,-8,0.3
O=C(CC1CCCC1)NCCc1cn2ccccc2n1,68*,0.8,21,.,17,0.3
COc1ccccc1NC(=O)c1c(NC(=O)c2ccco2)sc2c1CCC2,18,0.4,64*,-3,28,0.8
COC(=O)c1ccc(/C=N\NC(=O)c2ccc(C)cc2Cl)cc1,12,0.6,39,5,-6,0.9
CCOc1ccc(NC(=O)CSc2nnc(Cc3cccn3C)n2-c2ccc(F)cc2)cc1,12,0.6,36,-9,.,0.9
Cc1csc(NC(=O)C2CCCN(S(=O)(=O)c3ccc(Br)s3)C2)n1 (configuration not stated),92*,0.1,94*,3,5,0.1
CCOC(=O)C1=C(CC)Nc2ccccc2N=C1NC(=O)c1ccc(S(=O)(=O)N(C)C)cc1,92*,0.1,93*,10,-8,0.1
N/C(CC(=O)NCCOc1ccccc1)=N\O,-14,1.2,-24,-11,-7,1.1
O=C(c1ccncc1)N1CCN(c2ccc(F)cc2)CC1,91*,0.7,31,.,-6,0.1
C#CCSc1nc(-c2ccccc2)cc(C(F)(F)F)c1C#N,-5,1,2,18,-11,1.1
COC(=O)c1ccc(C2NC(=S)N(c3ccccc3)C(C)=C2C(=O)Nc2ccccc2OC)cc1 (configuration not stated),80*,0.2,81*,15,-21,0.2
COc1cc2c(cc1NC(=O)CSc1nnc(Cc3cccs3)n1Cc1ccco1)oc1ccccc12,58*,0.2,84*,.,-7,0.4
COc1ccccc1N1CCN(C(c2ccc(Cl)cc2)c2nnnn2C(C)(C)C)CC1 (configuration not stated),89*,0.1,87*,2,-8,0.1
CC1CC(=O)Nc2ccccc2S1(=O)=O (configuration not stated),9,1.2,-20,84*,.,0.9
Cc1ccc(C2CC(=O)Nc3c2ccc2ccccc32)cc1[N+](=O)[O-] (configuration not stated),.,.,.,6,.,.
COc1cccc(CNC(=O)N[C@@H](CC(C)C)C(=O)O)c1,-3,1.1,-12,1,5,1
CCOc1cc(CNc2ccc(OC)cc2)cc(Br)c1OCC(=O)NC(C)(C)C,52*,0.4,59*,-23,6,0.5
O=C(ONC1=NCCCCC1)c1c(F)cccc1F,91*,1.1,-9,-10,0,0.1
Cc1ccc(CNC(=O)C2CCN(S(=O)(=O)c3c(C)noc3C)CC2)cc1,-8,1.1,-14,-6,-4,1.1
O=C(Nc1ccc(N2CCN(C(=O)c3ccco3)CC2)c(Cl)c1)c1cc2ccccc2o1,71*,0.1,92*,-2,-7,0.3
CN(C)CCCNC(=O)CCc1nc2ccccc2c(=O)[nH]1,2,1,3,-30,-7,1
COc1cc(C(=O)OCC(=O)c2c[nH]c3ccccc23)ccc1OCC(=O)N1CCOCC1,51*,0.2,78*,-22,-3,0.5
c1ccc(OCCCCN2CCOCC2)cc1,36,1,1,.,-10,0.6
CCN(CC)S(=O)(=O)c1cc(C(=O)O)c(Cl)cc1Cl,4,0.9,12,13,.,1
